From PubChem BioAssay (EPA / NIEHS)
Inconclusive results are not listed. Calls of active or inactive are those of the source. The calls were made as follows, unless noted: active = hit-call score of the fitted dose curve at least 0.9, where 1 is the maximum; inactive = score below 0.9.

Key:
[1] = ATG_TCF_b_cat_CIS: Attagene CIS-FACTORIAL HepG2 Assay for human T-Cell-Factor with beta-catenin (TCF/b-cat) (AID 2282965); conditions: HepG2 TCF/beta-catenin cis-reporter transcription, actives raise or lower the signal
Method in brief: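 Cells of the HepG2 line carry transiently transfected reporter units whose promoters respond to endogenous factors. Twenty-four hours post-dosing, reporter mRNA induction is measured by fluorescent RT-PCR and capillary electrophoresis, with DMSO as baseline.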

[2] = ATG_TAL_CIS: Attagene CIS-FACTORIAL HepG2 Assay for human TAL Basal Promoter (AID 2282966); conditions: HepG2 Attagene cis-factorial TAL promoter reporter; actives raise or lower the signal;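 also: background control endpoint measuring basal TAL promoter reporter mRNA not a specific factor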
Method in brief: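 After 24 hours of chemical exposure, transfected HepG2 cells yielded RNA that was converted to 6-FAM-labelled, HpaI-digested reporter fragments for capillary electrophoresis. Values derive from bidirectional fitting against DMSO controls.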

[3] = ATG_TGFb_CIS: Attagene CIS-FACTORIAL HepG2 Assay for human Transforming Growth Factor (TGF) (AID 2282967); conditions: HepG2 Attagene CIS TGFb reporter, mRNA transcription; actives raise or lower the signal
Method in brief: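 Multiplexed cis-reporter HepG2 system, 24 h treatment; mRNA induction read by fluorescence after RT-PCR and CE; DMSO negative control, bidirectional curve fitting.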

[4] = ATG_VDRE_CIS: Attagene CIS-FACTORIAL HepG2 Assay for human Vitamin D Receptor Element (VDRE) (AID 2282968); conditions: HepG2 VDRE cis-reporter transcription, actives raise or lower the signal
Method in brief: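 Transient MRTU transfection of HepG2, 24 h compound exposure. Readout: reporter transcripts via RT-PCR and capillary electrophoresis, fluorescence. Bidirectional fit vs DMSO.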

[5] = molecular target: Estrogen receptor (Homo sapiens) (UniProt P03372); experiment: ATG_ERa_TRANS: Attagene TRANS-FACTORIAL HepG2 Assay for human Estrogen Receptor alpha (ERa) (AID 2282970; active = hit-call score of the fitted dose curve at least 0.9, where 1 is the maximum); conditions: HepG2 Attagene TRANS ERa GAL4 reporter, mRNA
Estrogen receptor (Homo sapiens), sequence (P03372 whole entry, looked up, the tested form may be a part): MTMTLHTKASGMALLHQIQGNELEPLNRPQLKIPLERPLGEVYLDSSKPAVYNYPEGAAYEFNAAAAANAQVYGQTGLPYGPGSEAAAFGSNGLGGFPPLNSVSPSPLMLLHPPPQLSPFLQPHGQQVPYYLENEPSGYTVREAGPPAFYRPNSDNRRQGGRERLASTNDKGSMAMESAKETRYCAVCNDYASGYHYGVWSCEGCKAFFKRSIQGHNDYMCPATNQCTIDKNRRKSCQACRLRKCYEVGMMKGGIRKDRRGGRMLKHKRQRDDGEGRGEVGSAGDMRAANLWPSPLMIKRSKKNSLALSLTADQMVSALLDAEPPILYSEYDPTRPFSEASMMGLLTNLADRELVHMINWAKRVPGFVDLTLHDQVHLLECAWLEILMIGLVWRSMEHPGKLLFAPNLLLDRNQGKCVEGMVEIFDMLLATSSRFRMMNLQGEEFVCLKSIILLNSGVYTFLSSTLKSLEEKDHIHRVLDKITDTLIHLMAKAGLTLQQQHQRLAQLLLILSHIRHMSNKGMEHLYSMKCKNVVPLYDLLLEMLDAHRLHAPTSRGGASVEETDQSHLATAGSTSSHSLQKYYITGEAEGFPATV
Method in brief: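 Liver-derived HepG2 cells expressing chimeric nuclear receptor-Gal4 proteins from transient transfection were exposed for 24 hours. Gain of reporter mRNA signal versus DMSO, read by capillary electrophoresis of FAM-labelled PCR products, was recorded.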

[6] = molecular target: Steroid hormone receptor ERR1 (Homo sapiens) (UniProt P11474); experiment: ATG_ERRa_TRANS: Attagene TRANS-FACTORIAL HepG2 Assay for human Estrogen-Related Receptor alpha (ERRa) (AID 2282971; active = hit-call score of the fitted dose curve at least 0.9, where 1 is the maximum); conditions: HepG2 Attagene TRANS reporter, ERRa transactivation
Steroid hormone receptor ERR1 (Homo sapiens), sequence (P11474 whole entry, looked up, the tested form may be a part): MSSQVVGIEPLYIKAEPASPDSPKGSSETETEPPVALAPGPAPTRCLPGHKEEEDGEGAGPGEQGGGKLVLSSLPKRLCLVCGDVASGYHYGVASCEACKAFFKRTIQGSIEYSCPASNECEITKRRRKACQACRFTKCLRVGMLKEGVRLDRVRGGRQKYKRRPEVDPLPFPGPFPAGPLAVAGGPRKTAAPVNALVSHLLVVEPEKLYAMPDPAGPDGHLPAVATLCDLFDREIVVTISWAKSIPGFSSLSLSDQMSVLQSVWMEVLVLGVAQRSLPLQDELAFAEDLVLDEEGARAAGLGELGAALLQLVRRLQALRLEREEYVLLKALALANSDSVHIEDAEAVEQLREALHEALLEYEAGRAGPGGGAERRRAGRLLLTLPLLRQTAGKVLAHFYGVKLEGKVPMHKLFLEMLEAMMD
Method in brief: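 Reporter transcript induction was quantified by RT-PCR and capillary electrophoresis of FAM-labelled, HpaI-cut products after 24 h treatment of HepG2 cells carrying transiently transfected GAL4-UAS reporter units and an exogenous ERRa-Gal4 fusion; activity scored as increase over DMSO.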

[7] = molecular target: X-box-binding protein 1 (Homo sapiens) (UniProt P17861); experiment: ATG_Xbp1_CIS: Attagene CIS-FACTORIAL HepG2 Assay for human X-box Binding Protein 1 (XBP1) (AID 2282972); conditions: HepG2 XBP1 cis-element reporter, Attagene multiplex; actives raise or lower the signal
X-box-binding protein 1 (Homo sapiens), sequence (P17861 whole entry, looked up): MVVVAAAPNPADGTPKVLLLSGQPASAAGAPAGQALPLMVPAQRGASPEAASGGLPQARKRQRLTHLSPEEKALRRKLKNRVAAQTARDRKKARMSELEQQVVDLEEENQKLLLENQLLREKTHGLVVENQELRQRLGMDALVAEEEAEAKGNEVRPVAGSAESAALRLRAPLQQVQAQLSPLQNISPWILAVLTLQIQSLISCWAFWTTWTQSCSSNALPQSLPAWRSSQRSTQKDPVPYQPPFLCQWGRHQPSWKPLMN
Method in brief: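 Reporter transcripts were quantified by RT-PCR with fluorescent primer extension and capillary electrophoresis after 24 h chemical exposure. Cells: transiently transfected HepG2 carrying cis-regulated reporter constructs; data fitted bidirectionally relative to DMSO.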

[8] = ATG_M_19_TRANS: Attagene TRANS-FACTORIAL HepG2 Assay for M19 Transcription Factor (Internal Marker) (AID 2282974; active = hit-call score of the fitted dose curve at least 0.9, where 1 is the maximum); conditions: HepG2 Attagene TRANS-FACTORIAL M19 internal marker reporter
Method in brief: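 HepG2 transiently transfected with GAL4-UAS multiplex reporter constructs, exposed 24 h; reporter RNA quantified by RT-PCR, 6-FAM labeling, HpaI digestion and capillary electrophoresis; internal background marker fitted upward versus DMSO.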

[9] = ATG_GAL4_TRANS: Attagene TRANS-FACTORIAL HepG2 Assay for GAL4 (Internal Marker) (AID 2282976; active = hit-call score of the fitted dose curve at least 0.9, where 1 is the maximum); conditions: HepG2 Attagene TRANS GAL4 internal marker reporter
Method in brief: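 First, HepG2 cells were transfected with reporter units under GAL4-UAS control. Next, they were treated with chemical for 24 h. Finally, RNA was reverse-transcribed, PCR-amplified, FAM-labelled and resolved by capillary electrophoresis, with induction scored against DMSO.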

[10] = molecular target: Nuclear receptor subfamily 1 group I member 3 (Homo sapiens) (UniProt Q14994); experiment: ATG_CAR_TRANS: Attagene TRANS-FACTORIAL HepG2 Assay for human Constitutive Androstane Receptor (CAR) (AID 2282969; active = hit-call score of the fitted dose curve at least 0.9, where 1 is the maximum;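 also: activators raise reporter mRNA above DMSO so AC50 marks induction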); conditions: HepG2 Attagene TRANS-FACTORIAL CAR reporter
Nuclear receptor subfamily 1 group I member 3 (Homo sapiens), sequence (Q14994 whole entry, looked up, the tested form may be a part): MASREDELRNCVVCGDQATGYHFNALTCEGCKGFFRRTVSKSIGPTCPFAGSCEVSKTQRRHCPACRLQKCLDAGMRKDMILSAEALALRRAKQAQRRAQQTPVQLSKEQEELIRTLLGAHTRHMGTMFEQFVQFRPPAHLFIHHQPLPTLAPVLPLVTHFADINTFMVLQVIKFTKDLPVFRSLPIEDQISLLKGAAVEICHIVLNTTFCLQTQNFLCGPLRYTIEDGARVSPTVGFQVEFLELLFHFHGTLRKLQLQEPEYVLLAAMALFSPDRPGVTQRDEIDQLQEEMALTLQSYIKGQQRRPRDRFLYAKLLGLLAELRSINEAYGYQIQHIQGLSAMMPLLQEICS
Method in brief: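 Transiently transfected HepG2, multiplex TRANS reporters (CAR-Gal4 chimera driving GAL4-UAS reporter). 24 h dosing. Readout: reporter transcript by RT-PCR + capillary electrophoresis, fluorescence intensity; positive direction vs DMSO.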

Structure (SMILES): NS(=O)(=O)c1cc2c(cc1Cl)NCNS2(=O)=O
- outcome [1]: inactive
- outcome [2]: inactive
- outcome [3]: inactive
- AC50 [4]: 4.41 µM (active)
- outcome [5]: inactive
- outcome [6]: inactive
- outcome [7]: inactive
- outcome [8]: inactive
- outcome [9]: inactive

Structure (SMILES): O=C(N[C@@H](Cc1ccccc1)[C@@H](O)C(=O)N1C[C@@H](O)[C@@H](O)C1)c1cc2cc(Cl)ccc2[nH]1
- outcome [1]: inactive
- outcome [2]: inactive
- outcome [3]: inactive
- outcome [4]: inactive
- outcome [5]: inactive
- AC50 [7]: 151 µM (active)
- outcome [9]: inactive

Structure (SMILES): COCCOC[C@H](CC1(C(=O)NC2CCC(C(=O)O)CC2)CCCC1)C(=O)Oc1ccc2c(c1)CCC2 (some centres undefined)
- outcome [1]: inactive
- outcome [2]: inactive
- outcome [3]: inactive
- AC50 [4]: 48.5 µM (active)
- outcome [5]: inactive
- outcome [6]: inactive
- outcome [7]: inactive
- outcome [9]: inactive

Structure (SMILES): COc1cc(-c2nc(NC(=O)c3cc4cc(C)cc(C)c4n3CC(=O)O)sc2CCC2CCCCC2)c(OC)cc1Cl
- AC50 [1]: 5.17 µM (active)
- AC50 [2]: 100 µM (active)
- AC50 [3]: 26 µM (active)
- AC50 [4]: 7.46 µM (active)
- outcome [5]: inactive
- AC50 [7]: 21.7 µM (active)
- outcome [8]: inactive

Structure (SMILES): CN1CCN(Cc2cc(-c3ccc4[nH]c(=O)oc4c3)co2)[C@@H](c2ccc(F)cc2)C1
- AC50 [1]: 25.7 µM (active)
- outcome [2]: inactive
- outcome [3]: inactive
- AC50 [4]: 27.4 µM (active)
- outcome [5]: inactive
- outcome [7]: inactive
- outcome [8]: inactive

Structure (SMILES): Cc1ccc(C(C)C)c(O)c1
- outcome [1]: inactive
- outcome [2]: inactive
- outcome [3]: inactive
- outcome [4]: inactive
- outcome [10]: inactive
- AC50 [5]: 46.1 µM (active)
- outcome [7]: inactive
- outcome [9]: inactive

Structure (SMILES): CC1(C)NC(=O)NC1=O
- outcome [1]: inactive
- outcome [2]: inactive
- outcome [3]: inactive
- outcome [4]: inactive
- outcome [10]: inactive
- AC50 [5]: 26.3 µM (active)
- outcome [6]: inactive
- outcome [7]: inactive
- outcome [8]: inactive

Structure (SMILES): CC(=O)Oc1ccccc1C(=O)O
- AC50 [1]: 162 µM (active)
- outcome [2]: inactive
- outcome [3]: inactive
- AC50 [4]: 82.9 µM (active)
- outcome [5]: inactive
- outcome [7]: inactive

Structure (SMILES): NCC1(Cc2noc(=O)[nH]2)CCCCC1
- outcome [1]: inactive
- outcome [2]: inactive
- outcome [3]: inactive
- outcome [4]: inactive
- outcome [10]: inactive
- outcome [7]: inactive
- outcome [9]: inactive

Structure (SMILES): Cc1c(C(=O)O)c(O)cc2c1C(=O)c1c(O)c([C@@H]3O[C@H](CO)[C@@H](O)[C@H](O)[C@H]3O)c(O)c(O)c1C2=O
- outcome [1]: inactive
- outcome [2]: inactive
- outcome [3]: inactive
- outcome [4]: inactive
- outcome [5]: inactive
- outcome [7]: inactive
- outcome [8]: inactive

Structure (SMILES): O=c1[nH]cc(F)c(=O)[nH]1
- outcome [1]: inactive
- outcome [2]: inactive
- outcome [3]: inactive
- outcome [4]: inactive
- AC50 [5]: 26.1 µM (active)
- outcome [7]: inactive
- outcome [8]: inactive

Structure (SMILES): COc1cc(S(=O)(=O)O)c(C)cc1N=Nc1c(O)ccc2cc(S(=O)(=O)O)ccc12
- outcome [1]: inactive
- outcome [2]: inactive
- outcome [3]: inactive
- outcome [4]: inactive
- outcome [10]: inactive
- outcome [6]: inactive
- outcome [7]: inactive
- outcome [9]: inactive

Structure (SMILES): Cc1ccc(N(C)C)cc1
- outcome [1]: inactive
- outcome [2]: inactive
- outcome [3]: inactive
- outcome [4]: inactive
- outcome [5]: inactive
- outcome [7]: inactive

Structure (SMILES): C[C@]12C=CC(=O)C=C1CC[C@@H]1[C@@H]2C(=O)C[C@@]2(C)[C@H]1CC[C@]2(O)C(=O)CO
- outcome [1]: inactive
- outcome [2]: inactive
- outcome [3]: inactive
- outcome [4]: inactive
- AC50 [5]: 58.3 µM (active)
- outcome [7]: inactive

Structure (SMILES): Cc1nc(-c2ccc3c(c2)CCN(CCC2CCC(NC(=O)/C=C/c4ccc(F)cc4)CC2)CC3)no1 (centres undefined)
- outcome [1]: inactive
- outcome [2]: inactive
- outcome [3]: inactive
- outcome [4]: inactive
- outcome [5]: inactive
- outcome [7]: inactive

Structure (SMILES): CCCCCCCCCCCC(=O)OC
- outcome [1]: inactive
- outcome [2]: inactive
- outcome [3]: inactive
- outcome [4]: inactive
- outcome [5]: inactive
- outcome [7]: inactive
- outcome [8]: inactive
- outcome [9]: inactive

Structure (SMILES): Cc1cccc(Nc2cc(Cl)nc(SCC(=O)O)n2)c1C
- outcome [1]: inactive
- outcome [2]: inactive
- outcome [3]: inactive
- outcome [4]: inactive
- outcome [5]: inactive
- outcome [7]: inactive
- outcome [9]: inactive

Structure (SMILES): CCCCCCCCCCCCCO
- AC50 [1]: 34.3 µM (active)
- outcome [2]: inactive
- outcome [3]: inactive
- outcome [4]: inactive
- outcome [10]: inactive
- AC50 [5]: 65.7 µM (active)
- outcome [6]: inactive
- outcome [7]: inactive
- outcome [8]: inactive

Structure (SMILES): COc1cc(C=O)ccc1O
- outcome [1]: inactive
- outcome [2]: inactive
- outcome [3]: inactive
- outcome [4]: inactive
- outcome [10]: inactive
- outcome [5]: inactive
- outcome [7]: inactive
- outcome [8]: inactive
- outcome [9]: inactive

Structure (SMILES): CCCCOC(=O)CCCCCCCCC(=O)OCCCC
- AC50 [1]: 146 µM (active)
- outcome [2]: inactive
- outcome [3]: inactive
- outcome [4]: inactive
- outcome [5]: inactive
- outcome [7]: inactive
- outcome [8]: inactive
- outcome [9]: inactive
